PubChem BioAssay (NCI)
About 83,000 compounds went through this panel and 20% of them were active in at least one assay; those are over-represented in the sample as a whole.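 Single-dose data. Exposure time 48 hours. Values below 10 considered active.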 Values without a mark were called inactive. Activity calls are given as the source filed them.

These compounds were tested on MOLT-4 leukemia (assay: NCI-60 one-dose screen, 48 h (100 = growth as untreated, 0 = no growth, -100 = all killed)). Conditions: 10 µM.
With `O=C(Nc1ccc(OS(=O)(=O)c2ccccc2)cc1)C12CC3CC(CC(C3)C1)C2` the growth was 39.5%.
For `O=C(Nc1cccc(-n2cc(-c3ccncc3)c(-c3ccc(O)c(Cl)c3)n2)c1)c1cc(C(F)(F)F)cc(C(F)(F)F)c1`, the growth was 34.4%.
In the case of `CCCC#CCN(CC)CC`, the growth is reported as 109%.
For `Cc1ccc(S(=O)(=O)OCCN(CCOS(=O)(=O)c2ccc(C)cc2)c2c[nH]c(=O)[nH]c2=O)cc1`, the growth was 104%.
`CCOC(=O)C(NC(=O)C(Cl)Cl)C(O)c1ccccc1` (stereo not drawn) was tested, and the growth was 98.3%.

These compounds were tested on SR leukemia in the same assay as above. Conditions: 10 µM.
For `CCCCCCCNc1nc(C=O)ncc1-c1ccc(C(F)(F)F)cc1`, the growth was -2.53% (active).
In the case of `CCCCCCN1CCN(Cc2ccc(N(CC)CC)cc2)C(=O)C1=O`, the growth is reported as 3.37% (active).
For `O=C(Nc1cccc(-n2cc(-c3ccncc3)c(-c3ccc(O)c(Cl)c3)n2)c1)Nc1ccc(Cl)c(Cl)c1`, the growth was -0.568% (active).
`S=C1SCC(c2ccccc2)S1` (stereo not drawn) showed a growth of 103%.
In the case of `COc1cccc(C(=O)Nc2ccc(CN3CCc4nc5cc(OC)c(OC)cc5cc43)cc2)c1`, the growth is reported as 24.1%.
Work on `COc1ccc(-c2nn(-c3cccc(NC(=O)c4cc(C(F)(F)F)cc(C(F)(F)F)c4)c3)cc2-c2ccncc2)cc1Cl` yielded a growth of 36.3%.
Compound `O=C(Nc1ccccc1)Nc1cccc(-n2cc(-c3ccncc3)c(-c3ccc(O)c(Cl)c3)n2)c1` has a growth of 11.9%.
`N#CCCN1C/C(=C/c2ccc(Cl)cc2)C(=O)/C(=C/c2ccc(Cl)cc2)C1` was tested, and the growth was -17.5% (active).
With `COc1ccc(-c2nn(-c3cccc(NC(=O)c4cccc(C(F)(F)F)c4)c3)cc2-c2ccncc2)cc1Cl` the growth was 4.46% (active).
Work on `COc1ccc([N+](=O)[O-])c(C(=O)O)c1` yielded a growth of 93.8%.
`CN(C)CCN=c1nc2c(c(N)n1-c1ccccc1)c(=S)n(-c1ccccc1)c(=S)n2-c1ccccc1` showed a growth of 34.7%.
`O=C(Nc1cccc(-n2cc(-c3ccncc3)c(-c3ccc(O)c(Cl)c3)n2)c1)c1cccc(C(F)(F)F)c1` showed a growth of 18.4%.
`COc1cccc(NC(=O)c2sc3nc4c(cc3c2N)C(O)CCC4)c1` (stereo not drawn) was tested, and the growth was 0.382% (active).
In the case of `O=S(=O)(NCCCNc1nccc(-c2c(-c3ccc(F)cc3)nc3sccn23)n1)c1ccc2ccccc2c1`, the growth is reported as 28.5%.
In the case of `COc1ccc(-c2nn(-c3cccc(NC(=O)Nc4cccc(C(F)(F)F)c4)c3)cc2-c2ccncc2)cc1Cl`, the growth is reported as 4.34% (active).
With `COc1ccc(-c2nn(-c3cccc(NC(=O)c4ccc(Cl)c(Cl)c4)c3)cc2-c2ccncc2)cc1Cl` the growth was 24.3%.
With `Cc1c(Cl)cccc1NC(=O)c1sc2nc3c(cc2c1N)C(=O)CCC3` the growth was 2.96% (active).
`COc1cc(/C=C/C(=O)c2ccc(Cl)cc2)ccc1OS(=O)(=O)c1ccc(C)cc1` was tested, and the growth was -13.8% (active).
`O=C(N/N=C/c1cc2ccccc2c2ccccc12)c1cc(O)c(O)c(O)c1` was tested, and the growth was 9.56% (active).
For `COc1ccc(-c2nn(-c3cccc(NC(=O)c4ccc(N5CCOCC5)c(C(F)(F)F)c4)c3)cc2-c2ccncc2)cc1Cl`, the growth was 27.2%.
For `COc1ccc(-c2cc(/C=C/C(=O)c3cc(OC)c(OC)c(OC)c3)[nH]n2)cc1OC`, the growth was 3.11% (active).
`CC1=C(N2CCOCC2)C(N2CCOCC2)=C(C)C(=O)C1=O` was tested, and the growth was 97.4%.
`Cc1ccc(C)c(C(O)(c2cc(C)ccc2C)C2(O)CCCCC2)c1` gave a growth of 85.1%.
For `COc1ccc(-c2nn(-c3cccc(NC(=O)c4ccc5c(c4)OCCO5)c3)cc2-c2ccncc2)cc1Cl`, the growth was -9.34% (active).
Work on `Cc1ncc(-c2ccoc2)c(NC2CCCCCC2)n1` yielded a growth of 96.1%.
With `O=S(=O)(NCCNc1nccc(-c2c(-c3ccc(F)cc3)nc3sccn23)n1)c1ccc2ccccc2c1` the growth was 46.6%.
`COc1ccc2c(c1)nc(N)c1c3cccnc3cn21` was tested, and the growth was 6.83% (active).
`O=C(Nc1cccc(-n2cc(-c3ccncc3)c(-c3ccc(O)c(Cl)c3)n2)c1)c1ccc(Cl)c(Cl)c1` was tested, and the growth was 15.1%.
In the case of `CCN1CCCC1CNC(=O)c1ncc(-c2ccc(C(F)(F)F)cc2)c(NC2CCCCCC2)n1` (stereo not drawn), the growth is reported as -16.6% (active).
In the case of `Clc1ccc(-c2cn(-c3ccccc3)c(-c3ccccc3)n2)c(Cl)c1`, the growth is reported as -51.6% (active).
With `CCCCCCCCCCCCCCCC(=O)OC1[C@@H](OC(=O)CCCCCCCCCCCCCCC)[C@@H](C(=O)N[C@@H](CCCCN)C(=O)OC)O[C@H]1n1cnc2c(=O)[nH]c(NC(=O)C(C)C)nc21` (stereo partly drawn) the growth was 9.69% (active).
In the case of `O=c1oc2cc(OS(=O)(=O)c3ccccc3)ccc2c2c1CCCCC2`, the growth is reported as 7% (active).
`O=C(Nc1cccc(-n2cc(-c3ccncc3)c(-c3ccc(O)c(Cl)c3)n2)c1)c1ccc(N2CCOCC2)c(C(F)(F)F)c1` gave a growth of 18%.
With `O=C(Nc1ccc(OS(=O)(=O)c2ccccc2)cc1)C12CC3CC(CC(C3)C1)C2` the growth was 11.2%.
`O=C(Nc1cccc(-n2cc(-c3ccncc3)c(-c3ccc(O)c(Cl)c3)n2)c1)c1cc(C(F)(F)F)cc(C(F)(F)F)c1` was tested, and the growth was 39.1%.
`CCCC#CCN(CC)CC` showed a growth of 101%.
`Cc1ccc(S(=O)(=O)OCCN(CCOS(=O)(=O)c2ccc(C)cc2)c2c[nH]c(=O)[nH]c2=O)cc1` showed a growth of 104%.
Compound `CCOC(=O)C(NC(=O)C(Cl)Cl)C(O)c1ccccc1` (stereo not drawn) has a growth of 107%.
